# Most compounds without a hit are left out; they make up all but 4.8% or so of the library.
# Beta apoptosis: beta cell apoptosis inhibition; protection from apoptosis, % (no concentration beside the values); 0.8% of 300,000 active; INS-1E cytokine-induced death, ATP luminescence, 48 h; percent of positive-control rescue, neutral wells zero;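 active = Every replicate reaches about 75%, or at least half do and their mean reaches it too, limit read from the data; inconclusive = At least half of replicates reach the limit but their mean does not; inactive = Under half of replicates reach the limit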;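 note: higher means more ATP so stronger rescue from cytokine killing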
# Mdm2 MdmX PPI: human Mdm2/MdmX binding inhibition; O15151+Q00987; SaOS-2 split-luciferase Mdm2/MdmX complementation, luminescence; inhibition, % at 8 µM; 3% of 330,000 active;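 active = inhibition of at least 50% at 8 µM in the primary screen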
# Calb FLC: affects C. albicans growth with fluconazole | growth inhibition, % (test concentration not listed) | C. albicans CaCi-2 (fluconazole-resistant clinical isolate) + fluconazole, Alamar Blue growth, 48 h | 0.57% of 300,000 active;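 active = growth inhibition above about 58% in most replicates, limit read from the data, passing the limit was not always enough; inconclusive = exactly half the replicates above a set limit; inactive = most replicates below a set limit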;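 note: all wells also contain fluconazole at 8 µg/ml as a sub-toxic cotreatment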
# MPTP block: blocks calcium-induced mitochondrial swelling | isolated mouse mitochondria, Ca2+ swelling absorbance, 30 min | inhibition, % at 10 µM | 1.4% of 360,000 active | AID 602449;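 active = inhibition of 50% or more, scaled per plate between neutral and stimulator controls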
# CSC inhib: blocks cancer stem cells; cancer stem cell-like cells viability, luminescence; inhibition, % at 7.5 µM; 1.1% of 300,000 active; AID 2717; in the data active = inhibition above about 75%; inconclusive = no clear call, values can overlap the other calls; tested in HMLE shEcad cells
# Mdm2 MdmX conf: human Mdm2/MdmX binding inhibition, confirmed. shares compounds with Mdm2 MdmX PPI. luminescent assay. inhibition, % at 8 µM. 55% of 10,000 active; in the data active = inhibition above about 40%
# Full FLuc ctr: counter-screen for Mdm2/MdmX inhibitors: full-length luciferase | 77% of 6,200 active | SaOS-2 full-length luciferase counterscreen, luminescence | shares compounds with Mdm2 MdmX PPI | AID 504607 | inhibition, % at 8 µM;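 active = mean inhibition at 8 µM reaching about 37%, which flags the compound as non-specific, limit read from the data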;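 note: p53-null SaOS-2 cells with luciferase driven by a doxycycline-inducible promoter; compound on cells about two nights before reading with doxycycline added after day one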
# Hits are given with their value; i = inactive; ? = inconclusive; nt = no result given.
SMILES,Beta apoptosis,Mdm2 MdmX PPI,Calb FLC,MPTP block,CSC inhib,Mdm2 MdmX conf,Full FLuc ctr
Cc1cccn2c(=O)c(C=O)c(NCc3ccccc3)nc12,i,i,i,i,i,nt,nt
COc1cc(/C=C/CN2CCC(C(=O)NC(c3ccc(F)cc3)c3ccc4ccccc4n3)CC2)ccc1OC(C)=O (configuration not stated),nt,nt,nt,i,nt,nt,nt
CC1(C)Cc2c(ccc3ccccc23)C(=O)N1,nt,52,i,i,i,54,55
COc1ccccc1C(=O)NNC1=C(C(=O)C(F)(F)F)CCC1,i,70,i,i,i,58,72
Cc1cc(C)cc(Cn2cc(CN3CC(N4CCCCC4)CS3(=O)=O)nn2)c1 (configuration not stated),nt,nt,nt,i,nt,nt,nt
COc1cccc(-c2ccc(C#N)c(SCC(=O)NCCc3cccc(Cl)c3)n2)c1,i,55.3,i,i,i,i,nt
N=c1c2ccccc2nc2n1CCCCCCCCCCC2,97,59,i,i,i,i,nt
CN(C)C(=O)C[C@@H]1C=C[C@@H](NC(=O)C2CCC2)[C@@H](CO)O1,nt,nt,nt,i,nt,nt,nt
CCCCCOC(=O)c1[nH]c2c(c1C)C(=O)CC(c1ccco1)C2 (configuration not stated),i,64.6,i,i,i,51.5,88.6
COc1ccc2c(c1)O[C@@H](c1cccc(C(F)(F)F)c1)[C@H](O)C2=O,i,54.7,i,nt,i,60.0,36.2
COc1ccc(C2C(C#N)=C(N)Oc3cc(O)ccc32)cc1OC (configuration not stated),i,i,i,i,i,nt,nt
C=CCn1c(O)c(N=NC(=O)OCC)c2ccccc21,i,i,i,i,i,nt,nt
COC(=O)Cc1ccc(NC(=O)c2ccc(C(C)(C)C)cc2)cc1,nt,66,i,i,i,55,i
CC1(Oc2ccc(CC#N)cc2)CCN(Cc2ccc(-n3ccnc3)cc2)C1 (configuration not stated),nt,nt,nt,i,nt,nt,nt
CCOc1cccc(C(=O)Nc2cccc(-c3nnc(-c4ccc(C)cc4)o3)c2)c1,i,84,i,i,i,i,nt
COc1ccc(-c2csc(/C(C#N)=C\c3cccc([N+](=O)[O-])c3)n2)cc1,i,i,i,nt,i,nt,nt
CN(CC(=O)N1CCOCC1)S(=O)(=O)c1ccc2ccccc2c1,i,i,i,i,i,nt,nt
NC(Cc1ccc(F)cc1)c1csc(Nc2ccc(C(F)(F)F)cn2)n1 (configuration not stated),nt,nt,nt,i,nt,nt,nt
Cc1ccc(N=Nc2c(N)nn3c(N)c(C#N)c(C)nc23)cc1,i,61,i,i,i,59,48
c1ccc(-c2cc3nc(NCc4cccs4)nc(NCc4ccc5occc5c4)c3s2)cc1,nt,nt,nt,i,nt,nt,nt
Cc1ccc(C(OCC(O)CN2CCCCC2)c2ccccc2)cc1 (configuration not stated),nt,i,i,i,i,nt,nt
NC(=O)CSc1nnc(NC(=O)c2ccc(S(=O)(=O)N3CCCCC3)cc2)s1,i,i,i,i,i,nt,nt
COC(=O)[C@@]1(Cc2ccc(F)cc2)[C@H]2c3cc(C(=O)N4CCCC4)n(CCF)c3C[C@H]2CN1C(=O)c1ccccc1,nt,nt,nt,i,nt,nt,nt
O=C(CSc1nc(Nc2ccccc2)nc(N2CCOCC2)n1)Nc1cccc([N+](=O)[O-])c1,i,i,i,i,i,nt,nt
CCC12C(=O)C(CC)(C(c3ccccc3)=C1c1ccccc1)[C@@H]1C(=O)N(c3ccccc3)C(=O)C12 (some centres not stated),i,54,i,i,i,65,59
SMILES,Beta apoptosis,Mdm2 MdmX PPI,Calb FLC,MPTP block,CSC inhib,Mdm2 MdmX conf,Full FLuc ctr
CC(C)NC(=O)Nc1ccc2c(c1)C(=O)N([C@H](C)CO)C[C@H](C)[C@@H](CN(C)S(=O)(=O)c1ccccc1)O2,i,i,nt,i,i,nt,nt
CCc1nc(SCC(=O)Nc2ccc3c(c2)OCCO3)c2oc3ccccc3c2n1,i,86,i,i,i,i,nt
COc1ccc(-c2cc3c(c4c2ccn4C)C2CCC3C2)cc1OC (configuration not stated),nt,nt,nt,i,nt,nt,nt
Cc1nc(NC(=O)/C=C/c2ccccc2)n[nH]1,i,56,i,i,i,40,i
CCCCn1c(=O)[nH]c(=O)c2c1nc(-c1ccc(-c3ccc(F)cc3)o1)n2C,i,74,i,nt,i,i,nt
Cc1sc2ncn(CC(=O)NCCCC(=O)Nc3ccc(C(C)C)cc3)c(=O)c2c1C,i,82.3,i,i,i,42.5,i
N/C(Cc1ccc([N+](=O)[O-])cc1)=N\OC(=O)c1cccc(Br)c1,i,60.9,?,i,i,i,nt
CCOC(=O)c1cnc(-n2nc(C)cc2C)nc1NC,i,i,i,i,i,nt,nt
CC(NC(=O)c1cc(F)c(F)c(F)c1F)c1ccc(-n2ccnc2)cc1 (configuration not stated),nt,i,i,i,i,nt,nt
CCOc1cc(-c2sc(Nc3ccc(CC)cc3)n[n+]2-c2ccccc2)ccc1OC,i,i,nt,i,i,nt,nt
O=S(=O)(c1ccc(Cl)cc1)N1CCC(O)(CN2CCN(Cc3ccccc3)CC2)CC1,i,i,i,i,i,nt,nt
CCOc1ccc(C(=O)Nc2ccc(NC(=O)c3cccs3)cc2)cc1[N+](=O)[O-],i,54,i,i,i,i,nt
COc1ccccc1NC1=C(NC(C)=O)C(=O)c2ccccc2C1=O,nt,nt,i,i,nt,nt,nt
COc1cccc(C(C)(O)c2nc(-c3cc(F)cc(F)c3)cs2)c1 (configuration not stated),nt,nt,nt,i,nt,nt,nt
COc1ccc(CN(C)C(=O)[C@H]2O[C@@H](n3ccc(=O)[nH]c3=O)[C@H](O)[C@@H]2O)cc1OC,nt,nt,nt,i,nt,nt,nt
CCOC(=O)C1CCN(c2cc3c(cc2NC(=O)c2ccc(OC)c(OC)c2)n(C)c(=O)n3C)CC1,i,65.0,i,i,i,i,nt
CCN1CCN(Cc2ccc(NC(=O)c3ccc(C)c(NC(=O)c4c[nH]c5cc(C(F)(F)F)ccc5c4=O)c3)cc2C(F)(F)F)CC1,99,100,i,i,105,100,52
Cc1nccc(-c2cccc(N/N=C(\C#N)C(=O)c3ccccc3)c2)n1,i,i,i,i,i,nt,nt
O=C(CSc1nc2cc(Cl)ccc2c(=O)n1Cc1ccco1)Nc1ccc(S(=O)(=O)N2CCOCC2)cc1,i,i,i,i,i,nt,nt
COc1cc(NC(=O)C(C)C)ccc1NC(=O)c1cc2ccccc2o1,i,i,i,i,i,nt,nt
O=C(CN1CCCC1)N/N=C/c1c(O)ccc2ccccc12,i,72,?,i,i,76,39
O=C(NCCCN1CCOCC1)c1ccc(Cl)c([N+](=O)[O-])c1,i,i,i,i,i,nt,nt
CCC(C)CNC(=O)c1[nH]c(C(F)(F)F)nc1-c1ccccc1 (configuration not stated),nt,nt,nt,i,nt,nt,nt
Cc1nnsc1NC(=O)OCc1ccc(Cl)cc1Cl,i,i,?,i,i,nt,nt
Cc1cccc(S(=O)(=O)NC(=O)C2(C)CCN2C(=O)c2c(C)noc2C)c1 (configuration not stated),nt,nt,nt,i,nt,nt,nt
COc1ccc(C2=NNC(=Nc3cc(S(=O)(=O)N(C)C)ccc3C)SC2)c(OC)c1,103,67,i,i,i,50,54

# Screens deposited in PubChem by several laboratories.
